A selection: hits, their analogues and other compounds. The true share with any hit is near 4%.
Measles CPE = protection of cells from measles virus; Measles virus-infected cells, CPE protection, absorbance; protection (pct of control), % at 4 µM; 1.5% of 140,000 active; in the data active = protection mostly above about 24%, no sharp cut-off; inactive = mostly below about 26%
KCC2 mod = modulates chloride dependent transport by human KCC2; B-score of Tl+ flux slope (higher = more flux/activation; lower = inhibition) at 10 µM; Q9H2X9; KCC2 cells, thallium flux FluoZin-2 fluorescence; 2.2% of 190,000 active; AID 1456;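 active = thallium flux slope and its plate-corrected score both differing from the plate sample mean at a set confidence after two filtering rounds, in either direction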;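 note: slope of fluorescence scaled to starting intensity during 10 to 20 s after thallium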
Target sequence (Q9H2X9 whole entry, looked up): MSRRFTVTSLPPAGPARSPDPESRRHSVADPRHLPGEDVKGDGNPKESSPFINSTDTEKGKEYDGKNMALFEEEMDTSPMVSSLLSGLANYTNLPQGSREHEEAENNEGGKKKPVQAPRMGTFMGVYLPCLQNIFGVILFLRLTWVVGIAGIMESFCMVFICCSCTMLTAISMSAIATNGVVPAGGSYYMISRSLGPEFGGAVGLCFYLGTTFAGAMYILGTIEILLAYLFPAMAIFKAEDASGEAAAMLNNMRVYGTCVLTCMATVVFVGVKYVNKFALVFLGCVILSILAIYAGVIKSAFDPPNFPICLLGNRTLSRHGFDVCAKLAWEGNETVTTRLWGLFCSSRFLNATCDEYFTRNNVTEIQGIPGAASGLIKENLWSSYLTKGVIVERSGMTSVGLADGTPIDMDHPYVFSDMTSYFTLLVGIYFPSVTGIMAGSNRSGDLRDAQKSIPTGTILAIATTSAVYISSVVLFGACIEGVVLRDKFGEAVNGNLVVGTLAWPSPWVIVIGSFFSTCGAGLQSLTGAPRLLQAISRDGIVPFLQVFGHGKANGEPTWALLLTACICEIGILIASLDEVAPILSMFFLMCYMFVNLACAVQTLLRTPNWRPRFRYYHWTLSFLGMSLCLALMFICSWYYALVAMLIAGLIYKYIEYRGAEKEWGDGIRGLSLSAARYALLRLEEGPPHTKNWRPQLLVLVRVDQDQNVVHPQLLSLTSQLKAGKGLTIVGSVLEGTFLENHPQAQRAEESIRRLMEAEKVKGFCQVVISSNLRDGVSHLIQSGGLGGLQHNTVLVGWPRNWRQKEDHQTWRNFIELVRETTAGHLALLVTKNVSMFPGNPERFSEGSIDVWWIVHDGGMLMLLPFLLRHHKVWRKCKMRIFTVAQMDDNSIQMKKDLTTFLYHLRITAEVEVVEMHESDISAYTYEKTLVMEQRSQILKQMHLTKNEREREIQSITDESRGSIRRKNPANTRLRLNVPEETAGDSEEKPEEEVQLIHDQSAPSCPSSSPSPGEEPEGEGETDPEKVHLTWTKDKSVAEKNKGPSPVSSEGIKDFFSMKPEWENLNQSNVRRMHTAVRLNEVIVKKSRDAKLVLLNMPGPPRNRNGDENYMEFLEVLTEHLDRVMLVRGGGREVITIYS
HSV replic up = HSV replication enhancement; 0.005% of 220,000 active; HSV replication augmentation in cells, fold increase; maximum fold increase; AID 1956; in the data active = maximum fold increase above about 1.5; tested in PC3 cells
ROMK primary = modulators of human ROMK potassium channel. P48048. Tet-inducible ROMK, thallium flux fluorescence; actives lie on both sides. B-score at 10 µM. 2% of 130,000 active. AID 1918;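 active = signal ratio slope over the read window, or its plate-corrected B-score, at least 3 SD from the plate mean, either direction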;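 note: B-score of the F/F0 ratio slope over 7 to 12 s after thallium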
Arbovirus inh = arbovirus infection inhibition; arbovirus infection cell-based antiviral screen; inhibition, % at 10 µM; 0.37% of 200,000 active; AID 1251; in the data active = inhibition above about 30%
Starred values were filed as active, the others as inactive; i = inactive; ? = inconclusive; . = not tested or not shown.

SMILES	Measles CPE	KCC2 mod	HSV replic up	ROMK primary	Arbovirus inh
CCOC(=O)c1c(NC(=O)CSc2ncn[nH]2)sc(C)c1C	10	0.075	i	.	45*
O=C(O)CSc1nc(C(F)(F)F)cc(=O)n1-c1ccccc1	49*	.	i	.	4
Cc1cccc2c1nc(-c1ccccc1)n1nnnc21	16	-0.56	i	.	55*
CN(C)CCN1CC(O)=C(c2nc3ccccc3s2)C1=N	.	-1.2	i	.	.
Cn1c(/C(C#N)=C/c2ccncc2)nc2ccccc21	.	1	i	-3.6*	3
O=C(N=c1ccn(-c2nc3ccccc3nc2NS(=O)(=O)c2ccc(Cl)cc2)cc1)c1cccs1	.	0.93	?	.	.
O=C(CSc1nnc(CNc2cccc(C(F)(F)F)c2)n1Cc1ccco1)NCc1ccco1	17	0.98	i	.	13
Cc1ccc(C(=O)N/C(=C\c2sccc2C)C(=O)NCc2ccco2)cc1	61*	.	i	.	-4
Oc1cccc(C(O)CNCc2ccc(OCc3ccc(Cl)cc3Cl)cc2)c1 (centres undefined)	.	-0.25	i	-0.0063	-29
COc1ccc2c(c1)OC1(C)CC2C(C(=O)c2ccccc2OC)C(=O)N1 (centres undefined)	31*	-2.3	.	0.38	-5
Cc1c(O)c2c3c(cccc3c1O)C(=O)N(c1ccccc1)C2=O	18	i	?	.	35*
CCOC(=O)c1ccc(NC(=O)c2ccccc2[N+](=O)[O-])cc1	5	-1.8	i	.	-11
Cc1ccc(C)c(N2CCN(C(=O)Cc3ccc(-n4c(=O)[nH]c5ccsc5c4=O)cc3)CC2)c1	3	-0.19	i	1.1	36*
N#C/C(=C\c1ccc(-c2ccc(F)cc2)o1)C(=O)Nc1nc(-c2cccs2)cs1	17	1.3	i	.	-1
CC(C)c1cc(-c2cc(C(=O)NCc3ccccc3)on2)nc(NCC2CC2)n1	.	-0.4	i	.	.
Cc1noc(C)c1COC(=O)COc1ccc2c(C)cc(=O)oc2c1	39*	0.37	i	-0.019	-1
O=S(=O)(c1ccc(F)cc1)N1CCN(Cc2ccccn2)CC1	.	0.22	i	1.1	3
CC1=[N+]([O-])C(C)(C)N(O)C1(C)C	.	-0.57	i	.	.
NC(=O)c1ccccc1NC(=S)NC(=O)c1ccc(Br)o1	13	1.2	i	0.53	5
COc1cc2c(cc1OC)C(c1ccc3c(c1)OCO3)C1=C(CC(C)(C)CC1=O)N2 (centres undefined)	25*	-0.11	.	-0.74	-5
CSC1=NSC2=NC(=O)/C(=C\c3cccs3)C(=N)N12	21	-0.16	i	-0.75	41*
Clc1ccc(-c2nnc3n2CCCCC3)cc1	79*	1.3	i	0.36	7
O=S(=O)(c1ccc2nc(COc3ccc(Cl)cc3Cl)[nH]c2c1)N1CCOCC1	53*	-2.6	i	.	-21
Cc1noc(C)c1CCC(=O)N1CCCC(CCC(=O)NCc2ccc(F)c(F)c2)C1 (centres undefined)	.	-0.31	i	1.2	6
O=C1CN(C(=O)CSc2nc3cc(Cl)ccc3c(=O)n2Cc2ccccc2)c2ccccc2N1	20	24*	i	.	0
SMILES	Measles CPE	KCC2 mod	HSV replic up	ROMK primary	Arbovirus inh
Cc1ccc(-n2c(SCc3nc4ccccc4c(=O)[nH]3)nnc2-c2ccccc2O)cc1	6	-0.25	i	-0.87	16
Cc1nnc(SC(C)C(=O)Nc2ncc(Cl)cc2Cl)n1Cc1ccccc1 (centres undefined)	13	-0.77	i	.	-9
CN(C)c1cccc2c1c(NC(=O)c1ccc(Cl)cc1)nn2C	.	-1.3	i	.	.
COc1ccc(Cl)cc1NC(=O)C1(c2cccs2)CCOCC1	.	0.24	i	0.37	6
CCNc1oc(-c2cccc3ccccc23)nc1C#N	3	0.71	i	.	2
O=C(NC1CCc2ccccc21)c1cc(COc2c(F)cccc2F)on1 (centres undefined)	.	-3	i	-0.081	.
CCn1cc(C(=O)NCCCN2CCC(C)CC2)c(=O)c2cc(S(=O)(=O)N3CCCC3)ccc21	3	0.86	i	.	1
Cc1cc(N2C(=O)C(O)=C(C(=O)c3ccc(C)o3)C2c2cccs2)no1 (centres undefined)	5	-3*	i	.	7
Cc1nc2ncnn2c(C)c1C/C=C/c1ccccc1	.	-2.4	i	-0.066	5
O=C(Nc1ccccc1C(=O)Nc1ccc2c(c1)OCO2)c1ccco1	25*	-0.0072	i	.	-9
C/C(=N\Nc1cc(C)nc(-c2ccccc2O)n1)c1ccccc1O	.	1.3	i	.	.
CCCCC(CC)C(=O)NCCCN1CCN(CCCNC(=O)C(CC)CCCC)CC1 (centres undefined)	36*	1.9	i	.	-6
COc1ccc(S(=O)(=O)N(C)C)cc1NC(=O)COC(=O)c1nn(C)c(=O)c2ccccc12	.	-0.85	i	0.19	8
COc1ccc(NC(=O)CCN2CCCC(C)C2)cc1 (centres undefined)	41*	.	i	.	1
CCNC(=O)COC(=O)c1cc(C)n(-c2ccccc2)c1C	.	0.14	i	0.86	-2
CC(C)Nc1nc(NC(C)C)nc(NS(=O)(=O)c2ccc(N)cc2)n1	30*	1.4	i	0.45	-2
O=C(Cc1csc(Nc2nc(=S)[nH]c3ccccc23)n1)NCc1ccc(Cl)cc1	6	5.9*	i	.	2
CC(C)c1onc(C(=O)NC(C)c2ccccc2)c1[N+](=O)[O-] (centres undefined)	.	0.61	i	-0.17	4
CC(Oc1ccc(Br)cc1)c1nc2c3ccccc3nc(=S)n2[nH]1 (centres undefined)	.	26*	i	2.9*	-28
O=C(O)CCn1cc(C(=O)O)c(-c2ccccc2)n1	.	-0.45	i	.	.
N#Cc1ccc(COn2nnc3ccccc32)cc1	.	-0.3	i	-0.17	-4
Cc1[nH][nH]c(=O)c1N=Nc1ccccc1C#N	.	0.37	i	-0.94	-13
O=c1c2oc3ccccc3c2ncn1Cc1ccc(Cl)cc1	.	0.049	i	-0.43	-11
Cc1nc(CSc2ccccc2)cc(=O)[nH]1	.	0.43	i	0.22	11
CC(=O)Nc1sc(C)c(C)c1C(=O)OC1CCOC1=O (centres undefined)	37*	.	i	.	9
SMILES	Measles CPE	KCC2 mod	HSV replic up	ROMK primary	Arbovirus inh
CCc1c(C)sc(NC(=O)c2ccco2)c1C(=O)N1CCCCC1	38*	5.5	i	.	4
O=C(NCCc1ccccc1)c1cccnc1N1CCCCCC1	36*	.	i	.	-9
Cn1c(-c2c(N)n(-c3ccccc3)c3nc4ccccc4nc23)nc2ccccc21	29	-0.75	i	.	64*
O=C(Nc1ccc(CN2CCOCC2)cc1)c1cc2ccccc2o1	45	-0.76	i	.	3
O=C(CSc1nnc(-c2cccs2)n1-c1ccccc1)N1CCOCC1	38*	0.51	i	0.29	7
CCc1cc(CN2CCOCC2)c(NC(=O)c2ccccc2)s1	.	-0.52	i	0.5	-10
O=C(NC1=NCCS1)c1ccc(Cl)c(S(=O)(=O)N2CCCC2)c1	.	0.25	i	-0.85	32*
FC(F)(F)c1ccc(Oc2ccc3ccccc3c2Br)nc1	14	1.4	i	.	35*

Screens deposited in PubChem by several laboratories.
